PubChem BioAssay
Calls of active or inactive are those of the source.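 Rule for the calls: active = normalized viability below 100% at a tested concentration; inactive = the rest.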

Assay: ovarian cancer cell viability with rucaparib, profiling panel, oncology-focused library, rucaparib conditional (AID 1508598)
Conditions: patient-derived ovarian cancer cells, CellTiter-Glo viability, 144 h; at 0.00488 µM; OCI-C5x cells; with rucaparib 10 µM; active compounds read low; 100% = cells with rucaparib alone
In the case of `O=c1[nH]c(=O)n([C@@H]2C[C@H](O)[C@@H](CO)O2)cc1F`, the viability is reported as 106% (inactive). With `COc1cccc2c1C(=O)c1c(O)c3c(c(O)c1C2=O)C[C@@](O)(C(C)=O)C[C@H]3O[C@H]1C[C@H](N)[C@H](O)[C@H](C)O1` the viability was 125% (inactive). For `C[C@]12CC[C@H]3c4ccc(O)cc4CC[C@H]3[C@@H]1CC[C@H]2O`, the viability was 109% (inactive). For `CC1=C(/C=C/C(C)=C\C=C\C(C)=C/C(=O)O)C(C)(C)CCC1`, the viability was 111% (inactive). In the case of `CC(C)CC(CC(=O)NO)C(=O)N[C@@H](Cc1ccc2ccccc2c1)C(=O)N[C@@H](C)C(=O)NCCN` (stereo partly drawn), the viability is reported as 123% (inactive). In the case of `COc1cccc2c1C(=O)c1c(O)c3c(c(O)c1C2=O)C[C@@](O)(C(=O)CO)C[C@H]3O[C@H]1C[C@H](N)[C@@H](O)[C@H](C)O1`, the viability is reported as 90.6% (active). For `COc1ccc(C2=N[C@H](c3ccc(Cl)cc3)[C@@H](c3ccc(Cl)cc3)N2C(=O)N2CCNC(=O)C2)c(OC(C)C)c1`, the viability was 130% (inactive). In the case of `CO[C@H]1C[C@H]2CC[C@@H](C)[C@@](O)(O2)C(=O)C(=O)N2CCCC[C@H]2C(=O)O[C@H]([C@H](C)C[C@@H]2CC[C@H](OC(=O)C(C)(CO)CO)[C@H](OC)C2)CC(=O)[C@H](C)/C=C(\C)[C@@H](O)[C@@H](OC)C(=O)[C@H](C)C[C@H](C)/C=C/C=C/C=C/1C`, the viability is reported as 88.7% (active). With `O=C(O)c1cc(I)ccc1NC(=O)[C@H](Cc1ccccc1)NCc1ccccc1` the viability was 133% (inactive). For `Nc1ncn([C@@H]2O[C@H](CO)[C@@H](O)[C@@H]2O)c(=O)n1`, the viability was 114% (inactive). In the case of `CO[C@H]1C[C@@H]2CC[C@@H](C)[C@@](O)(O2)C(=O)C(=O)N2CCCC[C@H]2C(=O)O[C@H]([C@H](C)C[C@@H]2CC[C@@H](O)[C@H](OC)C2)CC(=O)[C@H](C)/C=C(\C)[C@@H](O)[C@H](OC)C(=O)[C@H](C)C[C@H](C)/C=C/C=C/C=C/1C`, the viability is reported as 94.9% (active). In the case of `CC(=O)OCC(=O)[C@]1(O)[C@H](C)C[C@H]2[C@@H]3CCC4=CC(=O)C=C[C@]4(C)[C@]3(F)[C@H](O)C[C@@]21C`, the viability is reported as 131% (inactive). In the case of `CC[C@]1(O)C[C@@H]2CN(CCc3c([nH]c4ccccc34)[C@@](C(=O)OC)(c3cc4c(cc3OC)N(C=O)[C@H]3[C@@](O)(C(=O)OC)[C@H](OC(C)=O)[C@]5(CC)C=CCN6CC[C@@]43[C@@H]65)C2)C1`, the viability is reported as 66.7% (active). With `C[C@@]12CC[C@H]3c4ccc(O)cc4C[C@@H](CCCCCCCCCS(=O)CCCC(F)(F)C(F)(F)F)[C@H]3[C@@H]1CC[C@@H]2O` (stereo partly drawn) the viability was 118% (inactive). In the case of `CC(=O)O[C@@]1(C(C)=O)CC[C@H]2[C@@H]3C[C@H](C)C4=CC(=O)CC[C@]4(C)[C@@H]3CC[C@@]21C`, the viability is reported as 122% (inactive). For `CC(=O)O[C@]12CO[C@@H]1C[C@H](O)[C@]1(C)C(=O)[C@H](O)C3=C(C)[C@H](OC(=O)[C@H](O)[C@@H](NC(=O)OC(C)(C)C)c4ccccc4)C[C@](O)([C@H](OC(=O)c4ccccc4)C21)C3(C)C` (stereo partly drawn), the viability was 37.6% (active). For `CCC1=CC2CN(C1)Cc1c([nH]c3ccccc13)[C@@](C(=O)OC)(c1cc3c(cc1OC)N(C)[C@H]1[C@@](O)(C(=O)OC)[C@H](OC(C)=O)[C@]4(CC)C=CCN5CC[C@@]31[C@H]54)C2` (stereo partly drawn), the viability was 50.6% (active). With `CC(=O)O[C@H]1C(=O)[C@@]2(C)C([C@H](OC(=O)c3ccccc3)[C@]3(O)C[C@H](OC(=O)[C@H](O)[C@@H](NC(=O)c4ccccc4)c4ccccc4)C(C)=C1C3(C)C)[C@]1(OC(C)=O)CO[C@@H]1C[C@H]2O` (stereo partly drawn) the viability was 75.3% (active).
